# Data published in PubChem BioAssay (Tox21).
# Records with an inconclusive call do not appear. A call without a number means that no potency is given here. Activity calls are given as the source filed them. Unless noted, calls follow the shape of the dose curve; as a rule, active = well fitted curve in the direction sought with a large enough effect in the repeat runs; inconclusive = weak or mixed curves; inactive = no such curve, though single readings can be large; an effect the other way counts as inactive or inconclusive.
# Assays:
# [1] = qHTS assay to identify small molecule antagonists of the estrogen related receptor (ERR) signaling pathway (AID 1224819; also: nearly all actives have a fitted effect of over 50% in size)
# Method in brief: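 Luminescence readout (One-Glo, 30 min, RT) of ERR cell line after 18 h compound exposure at 37 C; cells seeded 2,000/well, pre-incubated 6 h, compounds pinned from DMSO stocks.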
# [2] = qHTS assay to identify small molecule agonists of the estrogen related receptor (ERR) signaling pathway (AID 1224820)
# Method in brief: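 Luminescence readout (One-Glo, 30 min RT) from NTP-supplied ERR cell line exposed to compounds for 18 h at 37 C. Cells seeded 2,000 per well and pre-incubated 6 h before pin-tool compound transfer.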
# [3] = qHTS assay to identify small molecule agonists of the estrogen related receptor signaling pathway with the pleiotropic PPARgamma coactivator (PGC) (AID 1224823)
# Method in brief: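 Luminescence readout (One-Glo, 30 min RT) from PGC/ERR cell line treated 18 h at 37 C with pin-tool-delivered DMSO compound solutions; cells plated 6 h before dosing. Quantitative HTS format.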
# [4] = test system: estrogen-related receptor alpha (ERRalpha) with PGC-1alpha coactivator, human; experiment: qHTS assay to identify small molecule antagonists of the estrogen related receptor signaling pathway with the pleiotropic PPARgamma coactivator (PGC) (AID 1224821; calls by dose curve; also: nearly all actives have a fitted effect of over 50% in size)
# Method in brief: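 PGC/ERR reporter cells; 6 h pre-incubation 37 C/5% CO2; pin-tool compound in DMSO, 18 h 37 C; One-Glo added, 30 min RT; luminescence read. qHTS antagonist mode.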
# [5] = qHTS assay to identify small molecule antagonists of the estrogen related receptor signaling pathway with the pleiotropic PPARgamma coactivator (PGC) cell viability counter screen (AID 1224822;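 also: viability read after 17.5 h compound exposure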)
# Method in brief: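 Fluorescence read-out of CellTiter-Fluor after 30 min at 37 C; PGC/ERR cells, 2,000 per well, had been exposed to DMSO-dissolved compounds for 17.5 h following a 6 h pre-incubation.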
# Potency is read from the fitted curve at half-maximal effect.
Structure (SMILES),Potency [1],Potency [2],Potency [3],Potency [4],Potency [5]
Oc1ccc2ccccc2c1SSc1c(O)ccc2ccccc12,20.3 µM (active),inactive,inactive,,
N#C/C(=C\c1ccc(O)c(O)c1)C(=O)Nc1ccccc1,inactive,,,inactive,
Oc1cc(O)cc(/C=C/c2ccc(O)c(O)c2)c1,inactive,8.41 µM (active),18.1 µM (active),,inactive
CSc1ccccc1N1CCN(CCCCCC(=O)NC2CCCc3ccccc32)CC1 (stereo not given),16.2 µM (active),inactive,inactive,,
CN1C2CCC1CC(OC(c1ccccc1)c1ccccc1)C2 (stereo not given),inactive,inactive,inactive,,
O=[N+]([O-])c1ccc(-c2nc(-c3ccc(F)cc3)c(-c3ccncc3)[nH]2)cc1,13.3 µM (active),inactive,inactive,,
CC(=O)[C@H]1CCC2C3CC=C4C[C@@H](OS(=O)(=O)O)CC[C@]4(C)C3CC[C@@]21C (stereo not given in full),inactive,,inactive,inactive,inactive
Oc1ccc(-c2nc(-c3ccc(F)cc3)c(-c3ccncc3)[nH]2)cc1,11.4 µM (active),inactive,inactive,,
O=C(NOCC1CC1)c1cc(Br)c(F)c(F)c1Nc1ccc(I)cc1Cl,2.98 µM (active),inactive,inactive,,
O=C(c1ccc2c(c1)OCCO2)N1CCCCC1,inactive,,inactive,inactive,inactive
CN(C)c1cc2c(Nc3ccc4c(cnn4Cc4ccccc4)c3)ncnc2cn1,13.3 µM (active),inactive,inactive,,
CC1(C)C(=O)N(CCN2CCC(C(=O)c3ccc(F)cc3)CC2)c2ccccc21,21.1 µM (active),inactive,inactive,,
COc1ccc(NC(=O)/C=C/c2ccc(Cl)cc2)cc1,inactive,,,inactive,inactive
CC(C)(C)c1onc(OCP(=O)(O)O)c1CC(N)C(=O)O (stereo not given),inactive,,inactive,inactive,inactive
CC(=O)/C(C)=N/O,inactive,,inactive,inactive,inactive
CCCCCCCCCC(=O)NC(CN1CCOCC1)[C@H](O)c1ccccc1 (stereo not given in full),17.4 µM (active),,inactive,inactive,inactive
CCCC(=O)NCCc1c2n(c3ccc(OC)cc13)CCCc1ccccc1-2,20.3 µM (active),inactive,inactive,,

Structure (SMILES),Potency [1],Potency [2],Potency [3],Potency [4],Potency [5]
Cn1cnc2c(NCc3ccccc3)nc(NCCO)nc21,inactive,,inactive,inactive,inactive
O=C(c1ccc(Cl)cc1)N1CCN(c2ccc([N+](=O)[O-])c3ncccc23)CC1,7.5 µM (active),inactive,inactive,,
CCCCS(=N)(=O)CC[C@H](N)C(=O)O (stereo not given in full),inactive,,inactive,inactive,inactive
N[C@H](C(=O)O)c1cc(O)cc(O)c1,inactive,,inactive,inactive,inactive
CCc1ccc(/C=C2/SC(=S)NC2=O)cc1,inactive,inactive,inactive,,
COC1=C(OC)C(=O)c2ccccc2C1=O,11 µM (active),inactive,inactive,,
Oc1cc2c(cc1O)C(c1ccccc1)CNCC2 (stereo not given),inactive,inactive,inactive,,
COc1cc(NS(C)(=O)=O)ccc1Nc1c2ccccc2nc2ccccc12,0.779 µM (active),,,inactive,18.1 µM (active)
O=Nc1ccc2oc(=O)ccc2c1,inactive,,,inactive,inactive
CN=c1nc(-c2ccccc2)n(-c2ccccc2)s1,inactive,inactive,inactive,,
COc1cc(OC)c(/C=C2/C(=O)Nc3ccccc32)c(OC)c1,11 µM (active),inactive,inactive,,
NC(=Nc1ccccc1)NC(=O)c1nc(Cl)c(N)nc1N,inactive,,inactive,inactive,inactive
CN1CCc2cc(NC(=O)Nc3cccnc3)ccc21,inactive,,,inactive,inactive
Brc1c(Br)c(Br)c2n[nH]nc2c1Br,22 µM (active),,inactive,21.1 µM (active),inactive
Oc1cc2c(c(Cl)c1O)CCNCC2c1ccccc1 (stereo not given),8.41 µM (active),inactive,inactive,,
CN(C)c1nc(N)c(C(=O)N=C(N)N)nc1Cl,inactive,inactive,inactive,,inactive
